Activity calls are given as the source filed them. The calls were made as follows: active = hit-call score of the fitted dose curve at least 0.9, where 1 is the maximum; inactive = score below 0.9.

This assay is described as follows: CCTE_Harrill_HTTr_Viability_MCF7: CCTE's 6-hour Cell Viability Assessment for the High-Throughput Transcriptomics (HTTr) Platform, in MCF-7 cells cultured in DMEM + 10% fetal bovine serum, Harrill Lab (AID 2284010). The essentials: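 PI exclusion, high-content imaging; 8-pt dilution series, 6 h exposure; bidirectional fit vs DMSO (neg. ctrl/baseline); gain of signal = loss of membrane integrity.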
On to `C=C(c1ccc(C(=O)O)cc1)c1cc2c(cc1C)C(C)(C)CCC2(C)C`, for which the result was inactive. As for `c1cnc2c(c1)ccc1cccnc12`, the outcome was inactive. As to `C[C@]12CC[C@@H]3c4ccc(O)cc4CC[C@H]3[C@@H]1CC[C@@H]2OC(=O)CCC1CCCC1`, the result was inactive. For `CC1CCC(CO)CC1` (stereo not drawn), the outcome was inactive. Take `CC(=O)Nc1ccc(S(N)(=O)=O)cc1`: the outcome was inactive. The term AC50 denotes the concentration at which the activity in the assay is half-maximal. On to `CCCCCCCCCCCC[N+](C)(C)Cc1ccccc1`, for which the concentration at half-maximal activity (AC50) is 68.8 µM (active). As for `CC(C)(C)C1CCCCC1O` (stereo not drawn), the result was inactive. As for `C=Cc1ccc(O)c(OC)c1`, the outcome was inactive.

For the compound `c1cc2cccc3c4cccc5cccc(c(c1)c23)c54`, the result was inactive. For `Cc1[nH]nc2c1N=C(c1ccccc1Cl)c1cc([N+](=O)[O-])ccc1N2`, the outcome was inactive. In the case of `Cc1cc(Cc2cc(C)cc(C(C)(C)C)c2O)c(O)c(C(C)(C)C)c1`, the outcome was inactive.

For `O=C(O)c1cccc(C(=O)O)n1`, the result was inactive.

With `Cn1sccc1=O`, the outcome was inactive. On the same count and under the same terms, for `CCCCCCCCCCCCOS(=O)(=O)O` the value was “inactive”. In the case of `Cc1cccc2c1ccc1ccccc12`, the result was inactive. As for `O=C(NO)c1ccccc1`, the outcome was inactive. Consider `CNNCc1ccc(C(=O)NC(C)C)cc1`, for which the outcome was inactive. Consider `CC(C)c1c(C(=O)Nc2ccccc2)c(-c2ccccc2)c(-c2ccc(F)cc2)n1CC[C@@H](O)C[C@@H](O)CC(=O)O`, for which the result was inactive. Regarding `COc1cc(OC)nc(NC(=O)NS(=O)(=O)Nc2ccccc2C(=O)N(C)C)n1`, the result was inactive. Take `Cc1ccccc1C(OCCN(C)C)c1ccccc1` (stereo not drawn): the outcome was inactive. With `C=CC(C)(CCC=C(C)C)OC(C)=O` (stereo not drawn), the outcome was inactive. As to `O=c1cc(-c2ccccc2)oc2ccc3ccccc3c12`, the result was inactive. For the compound `CC1=NN(c2ccccc2)C(=O)C1`, the result was inactive. On to `CCCCC(CC)C(=O)O` (stereo not drawn), for which the result was inactive. As to `CS(=O)(=O)c1ccc([C@@H](CC2CCCC2)C(=O)Nc2cnccn2)cc1Cl`, the outcome was inactive. The same measure, in the same setting: for `O=C(O)C(=O)O` the value was “inactive”. `CCCCCCCCCCCCCCCCCC[N+](C)(C)Cc1ccccc1`: the outcome was inactive. On to `CCCCCC(C)OC(=O)COc1ccc(Cl)c2cccnc12` (stereo not drawn), for which the result was inactive.

With `Cc1ccc(N=Nc2c(O)ccc3ccccc23)c(C)c1`, the result was inactive. Take `CC(C)(c1ccc(Oc2ccc(N)cc2)cc1)c1ccc(Oc2ccc(N)cc2)cc1`: the outcome was inactive. Same read-out and setting: for `NS(=O)(=O)O` the value was “inactive”; for `CCCCCCCCCCCC(=O)O`, “inactive”; for `O=S(=O)(O)c1ccccc1`, “inactive”. For `COC1=CC(=O)C[C@@H](C)[C@]12Oc1c(Cl)c(OC)cc(OC)c1C2=O`, the outcome was inactive.

Consider `CCCCCCCCC(C)=O`, for which the result was inactive. In the case of `Cc1cncc(C)c1`, the result was inactive. For `Brc1ccc(Oc2ccc(Br)cc2Br)cc1`, the outcome was inactive. On to `CCC(=O)O`, for which the outcome was inactive.

The values above are taken from PubChem BioAssay (EPA / NIEHS).
